Data: PubChem BioAssay (NCI)
This is part of a sample that, as a whole, favours compounds with a hit. Of some 79,000 tested, about 15% had one in any assay. A number with no mark means an inactive call. Active and inactive are the calls of the source. No stated cut-off is given here; in the data, active means growth inhibition above about 70%; inactive means the rest.

Legend:
[1] = NCI Yeast Anticancer Drug Screen. Data for the rad50 strain (AID 155);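 further: 0% = growth of vehicle-only cultures of the same strain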; settings: S. cerevisiae rad50 strain growth inhibition; at 50.0 µM; stronger effect = higher value
How it was run: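 Relative growth inhibition (compound vs vehicle) was measured in yeast with a defined repair-gene alteration.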

[2] = NCI Yeast Anticancer Drug Screen. Data for the mec2-1 strain (AID 157); settings: S. cerevisiae mec2-1 strain, at 50.0 µM, stronger effect = higher value
How it was run: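 Readout is yeast growth inhibition, normalised to vehicle-treated controls, in the mec2-1 strain exposed to compound.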

[3] = NCI Yeast Anticancer Drug Screen. Data for the sgs1 mgt1 strain (AID 161);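 further: 0% = growth of cultures given vehicle only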; settings: S. cerevisiae sgs1 mgt1 strain, at 50.0 µM, stronger effect = higher value
How it was run: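 This yeast growth screen uses a strain with defined DNA-repair lesions; compound-treated growth is compared with vehicle-treated growth.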

[4] = NCI Yeast Anticancer Drug Screen. Data for the cln2 rad14 strain (AID 165);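 further: 0% = growth equal to vehicle treated cultures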; settings: S. cerevisiae cln2 rad14 strain, at 50.0 µM, stronger effect = higher value
How it was run: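 Relative to vehicle controls, growth inhibition of compound-treated cln2 rad14 yeast was recorded.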

[5] = NCI Yeast Anticancer Drug Screen. Data for the bub3 strain (AID 167); settings: S. cerevisiae bub3 mutant strain, at 50.0 µM, stronger effect = higher value
How it was run: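 Screening used yeast with an engineered genetic alteration affecting cell cycle control. Compound-exposed cultures were compared with vehicle cultures, and reduced growth was taken as inhibition.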

[6] = NCI Yeast Anticancer Drug Screen. Data for the mlh1 rad18 strain (AID 175); settings: S. cerevisiae mlh1 rad18 strain growth inhibition; at 50.0 µM; stronger effect = higher value
How it was run: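 Test agents were incubated with a yeast strain of defined genotype (DNA damage repair defect). Inhibition of growth was derived by comparison with vehicle-exposed cultures.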

Structure (SMILES) | growth inhibition [1] [%] | growth inhibition [2] [%] | growth inhibition [3] [%] | growth inhibition [4] | growth inhibition [5] [%] | growth inhibition [6] [%]
O=c1c2cccnc2[nH]c2ccc3[nH]ncc3c12 | -17.2 | -25.9 | -13.4 | 26.4% | -30.9 | 15.6
CSC(=NC(=O)c1c(Cl)cccc1Cl)SC | 21.8 | 14.2 | 40.2 | 11.3% | 42.4 | 31.9
CC(=O)N1Cc2c(N)ncnc2C1C (configuration not stated) | -10.9 | -9.45 | -18.8 | -7.25% | -0.25 | -12.2
O=C1C(=O)c2ccccc2C(O)=C1CC=C(Cl)Cl | -3.9 | 5.5 | -5.6 | -33.1% | 29.9 | -33.6
CC1NC(C)c2ccc3ccccc3c2O1 (configuration not stated) | -4.85 | -12.7 | -25.1 | -9.35% | -11.2 | -6.15
CN(C)CC(N)C(=O)O (configuration not stated) | -4.35 | -13.1 | -12.2 | -13.6% | -21.3 | -18.6
CCN(CC)c1ccc2c(c1)Cc1ccccc1-2 | 25.8 | 1.15 | 9.2 | 4.4% | -18.9 | -5.65
OC(CCl)(CCl)CCl | 9.5 | -11.9 | -9.7 | -16.5% | -2.05 | 18.8
CO/N=C1\CC(NC(=O)C(F)(F)F)c2ccsc21 (configuration not stated) | 11.6 | 6.9 | 8 | 13.3% | -2.8 | 38.9
COc1ccccc1C1CCCCC1SCC(=O)O (configuration not stated) | 19.4 | 11.7 | 2.05 | 9.35% | 6.75 | -18.4
CCOC(=O)C1OC1(C)c1ccc(Cl)cc1 (configuration not stated) | 6.1 | 3.8 | -0.7 | 5.25% | -5.8 | 0.6
O=C(O)c1cc(-c2cccs2)c(C(=O)O)s1 | -4.2 | 5.35 | -18.2 | -19.1% | -11.1 | 2.1
OC(Cc1ccc2ccccc2n1)(C(F)(F)Cl)C(F)(F)Cl | -39 | -55.2 | -10.7 | -9.7% | -4.45 | -31.1
COc1cc2ccc1OCc1cccc(n1)COc1ccc(cc1OC)C=NCCNCCN=C2 | -4.6 | -22.8 | -14.9 | -21.8% | -17.3 | -17.4
CCCCCCCCCCCCCCCCCC(=O)OCC(O)CO (configuration not stated) | -2.85 | -16.8 | 2.85 | 7.2% | -0.45 | 7
CC(C)OC(=O)c1ccc(=O)oc1 | 7.4 | -5.85 | -2.4 | -8.75% | -18.4 | -5.15
NNc1ncnc2cccc(Cl)c12 | 7.95 | 27.2 | 18.6 | -24.7% | 1.8 | 11.9
CCN(CC)CCOC(=O)Cc1ccc2c(=O)cc(-c3ccc(C)cc3)oc2c1 | 7.75 | -18.4 | -13.6 | 0.75% | -1.55 | -54.5
O=NN(CCCl)C(=O)NC1CCC(CC(=O)O)CC1 (configuration not stated) | 19.1 | 6.1 | -9.25 | -8.7% | 2.9 | -6.85
Cc1ccc(Cl)cc1NC(=O)Oc1ccc(Cl)cc1C | 23.2 | 9.1 | -7.8 | 8.8% | 15.7 | 3.25
COc1ccc(N=C2SC(=N/N=c3\sc4ccccc4n3C)SC2=Nc2ccc(OC)cc2)cc1 | 4.15 | -32.9 | -2.9 | -41.1% | 28.9 | -12.7

Structure (SMILES) | growth inhibition [1] [%] | growth inhibition [2] [%] | growth inhibition [3] [%] | growth inhibition [4] | growth inhibition [5] [%] | growth inhibition [6] [%]
CCC(CC)COC(=O)CC(CC(=O)OCC(CC)CC)C(=O)OCC(CC)CC | -12.3 | -4.85 | 9.35 | -20.1% | 1.1 | 24.6
O=C(O)c1ccc2c3ccc(C(=O)O)c4c(C(=O)O)ccc(c5ccc(C(=O)O)c1c25)c43 | -21.1 | -33.5 | -17.5 | -0.25% | -19.6 | -19.1
O=C1C2=C(Nc3cc(Cl)ccc3N2)OC1c1c[nH]c2ccc(COc3ccccc3)cc12 (configuration not stated) | -22.4 | 6.6 | -1.55 | 30.4% | -15 | -4.1
COC(=O)c1ccccc1N(C)C(=O)c1cc(OC)c(OC)c(OC)c1 | -27.4 | -37 | -5.75 | -11.1% | -19.4 | -8.85
c1ccc2[nH]cnc2c1 | 7.85 | -1.55 | 0.65 | -4.4% | 8.7 | -46.8
Cc1ccc(S(=O)OC2C3CC4CC(C3)CC2C4)cc1 (configuration not stated) | 6.65 | 10.3 | 0.2 | 30.8% | 1.25 | 0.75
Cc1cc(S(=O)(=O)NC(=NCC(=O)NN)NN)c(S)cc1Cl | -9.85 | 2.65 | -16.6 | -6.95% | 1.3 | 15.4
O=C(Nc1nccs1)c1c(O)nc2sccn2c1=O | 8.7 | -33 | 18.9 | 22.4% | 14.8 | -12.6
CCOc1nc2ccc(N)cc2s1 | 19.6 | -9.55 | 3.25 | -31.9% | 11.4 | -12.3
N#CC1=CN(Cc2ccccc2)C(c2ccccc2)C=C1 (configuration not stated) | 23.2 | -2.15 | -3.9 | 4.65% | 35.9 | 27
CCOC(=O)c1ccc(C(=N)N)cc1 | 8.4 | 2.2 | 11 | -15.2% | 11.2 | 5.55
C/C(CC(=O)Nc1ccc(NC(=O)C/C(C)=N\NC(N)=O)cc1)=N/NC(N)=O | 3.5 | -23.9 | -4.65 | 11.1% | -14.1 | 6.75
COC1CC2CC1C1COCC21 (configuration not stated) | 7.15 | -4.05 | -19.9 | -12.4% | -12.4 | -7.6
COC(=O)c1nc(=S)[nH]c(C(=O)OC)c1C(=O)c1ccccc1 | -25.9 | -12.9 | -27.4 | 36% | -25.4 | -16.4
CCC(CC)COC(=O)CC(C)=O | 18.2 | 52.9 | 6.9 | 86.8% (active) | 28.2 | 33.4
OCCSc1ccc(Cl)cc1 | 14.4 | 25.9 | 5.95 | -31.5% | 12.8 | 27.5
Brc1ccc(Nc2ccc(Br)cc2Br)c(Br)c1 | 28.2 | 23.1 | 16.6 | 11.6% | 3.8 | 10.2
CC1OC2CC(O)C1(O)C1=C2C(O)=C(C(N)=O)C(=N)C1=O (configuration not stated) | 12.3 | -15.6 | 19.4 | 6.8% | 5.35 | -21.4
CCOC(=O)c1ccccc1C(=O)c1ccccc1O | -5.8 | -18 | -1.6 | -0.45% | -5.45 | 18.4
CC(C)OCCOCCO | 7.65 | -10.5 | -4.85 | -24.9% | 10.1 | -1.2
Cc1ccc(S(=O)(=O)N2CCC(C(=O)N3CCCC3)(c3cccc(C)c3)CC2)cc1 | -55.5 | -35.4 | -46.4 | 0.1% | -38.5 | -43.1
